The record followed here is PubChem BioAssay (EPA / NIEHS).

Test [1] concerns the target human Opioid Receptor Mu (Opiate Mu), OPRM1 (gene 4988) (UniProt P35372). The test is described as follows: NVS_GPCR_hOpiate_mu: NovaScreen (NVS) G Protein-Coupled Receptor Assay for human Opioid Receptor Mu (Opiate Mu) (AID 2283290).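 Also: hits lower bound tracer signal versus DMSO meaning displacement of the ligand.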 The procedure:
NVS_GPCR_hOpiate_mu is a biochemical, single-readout assay that uses extracted gene-proteins from CHO in a cell-free assay. Measurements were taken 2.5 hours after chemical dosing in a 96-well plate.NVS_GPCR_hOpiate_mu is one of one assay component(s) measured or calculated from the NVS_GPCR_hOpiate_mu assay. It is designed to make measurements of radioligand binding, a form of binding reporter, as detected with scintillation counting signals by Filter-based radiodetection technology.Data from the assay component NVS_GPCR_hOpiate_mu was analyzed into 1 assay endpoint. This assay endpoint, NVS_GPCR_hOpiate_mu, was analyzed in the positive analysis fitting direction relative to DMSO as the negative control and baseline of activity. Using a type of binding reporter, loss-of-signal activity can be used to understand changes in the binding as they relate to the gene OPRM1. Furthermore, this assay endpoint can be referred to as a primary readout, because the performed assay has only produced 1 assay endpoint. To generalize the intended target to other relatable targets, this assay endpoint is annotated to the gpcr intended target family, where the subfamily is rhodopsin-like receptor.
(§1) Binding assays used specific radioligands (tritiated, iodinated) with non-radioactive competitive displacement ligands in agonist or antagonist protocols (as indicated) and various reference compounds and inhibitors to titrate specific binding to receptors and transporters. Most enzyme assays (CYPs, kinases, phosphatases, proteases, HDACs) used recombinant protein and specific substrates (fluorescence mostly, some colorimetric and radioactive) and inhibitors, followed by a biochemical separation of substrate and product. All assays for the biochemical HTS were initially run in duplicate at a single concentration (10 uM for CYP450 assays and 25 uM for all others). […] Each assay was run with positive and negative controls, and concurrent controls on every plate. The follow-up (secondary) screen tested active chemical-pairs in concentration series, as well as a few additional assays not tested in the primary screen, some selected negative inactives, and several cases re-run in the concentration series for confirmatory purposes.

In test [2] the target is guinea pig Bradykinin Receptor B2 (BK2), BDKRB2 (gene 100135486) (UniProt O70526). The experiment in a line: NVS_GPCR_gBK2: NovaScreen (NVS) G Protein-Coupled Receptor Assay for guinea pig Bradykinin Receptor B2 (BK2) (AID 2283292). The gist of the method:
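Guinea pig ileum membrane preparation incubated 1 h with radioligand and test chemical; bound counts measured after filtration. Primary duplicate screening at 25 uM, then singleton concentration series with a 50 uM top dose; DMSO as baseline.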

The target in test [3] is mouse Cholecystokinin, CCK2 Receptor (CCKB), Cckbr (gene 12426) (UniProt P56481). The experiment in a line: NVS_GPCR_mCKKBCentral: NovaScreen (NVS) G Protein-Coupled Receptor Assay for mouse Cholecystokinin, CCK2 Receptor (CCKB) (AID 2283293). The gist of the method: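 Mouse forebrain membrane preparation incubated 2 h with chemical and radioligand; bound radioactivity counted after filtration. Single-concentration duplicate screen at 25 uM, then concentration series to 50 uM max for hits, DMSO as baseline.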
Sequence of mouse Cholecystokinin, CCK2 Receptor (CCKB), Cckbr (gene 12426) (P56481 whole entry, looked up): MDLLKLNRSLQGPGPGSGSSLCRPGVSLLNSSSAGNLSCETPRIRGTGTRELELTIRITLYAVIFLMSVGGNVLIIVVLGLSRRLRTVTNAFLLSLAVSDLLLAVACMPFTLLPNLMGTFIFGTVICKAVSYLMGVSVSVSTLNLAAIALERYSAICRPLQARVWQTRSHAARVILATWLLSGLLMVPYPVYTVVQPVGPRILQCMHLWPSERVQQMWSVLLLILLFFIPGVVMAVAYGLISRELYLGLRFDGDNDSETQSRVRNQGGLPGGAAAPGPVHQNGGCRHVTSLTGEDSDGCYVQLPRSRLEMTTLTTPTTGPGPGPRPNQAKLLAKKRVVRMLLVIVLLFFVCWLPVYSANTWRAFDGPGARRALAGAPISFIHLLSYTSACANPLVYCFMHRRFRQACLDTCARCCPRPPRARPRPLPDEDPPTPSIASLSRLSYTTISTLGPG

For test [4], the target named is guinea pig Serotonin, 5-Hydroxytryptamine Receptor 4 (5HT4), HTR4 (gene 100135548) (UniProt O70528). The test is described as follows: NVS_GPCR_g5HT4: NovaScreen (NVS) G Protein-Coupled Receptor Assay for guinea pig Serotonin, 5-Hydroxytryptamine Receptor 4 (5HT4) (AID 2283294). The procedure: NVS_GPCR_g5HT4 is a biochemical, single-readout assay that uses extracted gene-proteins from Guinea pig striatal membranes in a tissue-based cell-free assay. Measurements were taken 1 hour after chemical dosing in a 48-well plate.NVS_GPCR_g5HT4 is one of one assay component(s) measured or calculated from the NVS_GPCR_g5HT4 assay. It is designed to make measurements of radioligand binding, a form of binding reporter, as detected with scintillation counting signals by Filter-based radiodetection technology.Data from the assay component NVS_GPCR_g5HT4 was analyzed into 1 assay endpoint. This assay endpoint, NVS_GPCR_g5HT4, was analyzed in the positive analysis fitting direction relative to DMSO as the negative control and baseline of activity. Using a type of binding reporter, loss-of-signal activity can be used to understand changes in the binding as they relate to the gene Htr4. Furthermore, this assay endpoint can be referred to as a primary readout, because the performed assay has only produced 1 assay endpoint. To generalize the intended target to other relatable targets, this assay endpoint is annotated to the gpcr intended target family, where the subfamily is rhodopsin-like receptor.
Sequence of guinea pig Serotonin, 5-Hydroxytryptamine Receptor 4 (5HT4), HTR4 (gene 100135548) (O70528 whole entry, looked up): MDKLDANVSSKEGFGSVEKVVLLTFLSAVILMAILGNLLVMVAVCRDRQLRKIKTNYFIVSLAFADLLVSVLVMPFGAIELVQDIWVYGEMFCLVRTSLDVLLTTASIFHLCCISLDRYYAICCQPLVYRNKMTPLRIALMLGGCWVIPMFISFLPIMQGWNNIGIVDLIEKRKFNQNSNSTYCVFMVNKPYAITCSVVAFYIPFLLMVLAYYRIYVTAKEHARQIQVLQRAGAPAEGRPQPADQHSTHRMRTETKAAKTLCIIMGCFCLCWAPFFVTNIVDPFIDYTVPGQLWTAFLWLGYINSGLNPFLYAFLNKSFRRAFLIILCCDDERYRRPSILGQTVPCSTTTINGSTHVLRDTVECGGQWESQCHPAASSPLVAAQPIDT
as §1

The subject of test [5] is rat Adrenergic, Alpha 1B Receptor (Adra1B), gene 24173. The test is described as follows: NVS_GPCR_rAdra1B: NovaScreen (NVS) G Protein-Coupled Receptor Assay for rat Adrenergic, Alpha 1B Receptor (Adra1B) (AID 2283297). The gist of the method:
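Filter-binding radioligand competition on membranes from rat liver, read after 1 h by scintillation counting. Single-concentration duplicate screen at 25 uM, followed by concentration-response on actives, normalised to DMSO.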

Test [6] addresses rat Adrenergic Receptor, Beta (Adrb), Non-selective Binding, Adrb1 (gene 24925) (UniProt P18090). The test is described as follows: NVS_GPCR_rAdrb_NonSelective: NovaScreen (NVS) G Protein-Coupled Receptor Assay for rat Adrenergic Receptor, Beta (Adrb), Non-selective Binding (AID 2283298). The gist of the method:
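Rat cortical membranes incubated 1 h with beta-adrenergic radioligand and test chemical; bound ligand measured by filtration and scintillation counting. Screen at 25 uM duplicate, then concentration series with 50 uM maximum; loss of signal versus DMSO.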

Test [7] has as its target rat Serotonin, 5-Hydroxytryptamine Receptor (5HT), Non-Selective Binding, Htr1a (gene 24473) (UniProt P19327). The experiment in a line: NVS_GPCR_r5HT_NonSelective: NovaScreen (NVS) G Protein-Coupled Receptor Assay for rat Serotonin, 5-Hydroxytryptamine Receptor (5HT), Non-Selective Binding (AID 2283295). A digest of the protocol: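 Rat cortex membrane preparation incubated 1 h with radioligand and test chemical; bound radioactivity counted after filtration. Screening began in duplicate at 25 uM with concentration-series follow-up; fitting relative to DMSO.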

Test [8] relates to guinea pig Atrionatriuretic Peptide Receptor A (ANPA), gene 100135578. The test is described as follows: NVS_GPCR_gANPA: NovaScreen (NVS) G Protein-Coupled Receptor Assay for guinea pig Atrionatriuretic Peptide Receptor A (ANPA) (AID 2283291). The gist of the method: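 Displacement of specific radioligand from guinea pig cerebellum membranes was read by scintillation after 1 h. A duplicate single-point screen at 25 uM was followed by a concentration series up to 50 uM, analysed relative to DMSO.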

Test [9] concerns the target rat Adrenergic, Alpha 1, Non-selective Receptor (Adra1), Adra1a (gene 29412) (UniProt P43140). The experiment in a line: NVS_GPCR_rAdra1_NonSelective: NovaScreen (NVS) G Protein-Coupled Receptor Assay for rat Adrenergic, Alpha 1, Non-selective Receptor (Adra1) (AID 2283289). A digest of the protocol:
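Chemicals first screened in duplicate at 25 uM, then actives tested in concentration series up to 50 uM. Binding measured as displacement of radioligand from rat forebrain membrane receptors, 1 h, filtration with scintillation readout; DMSO baseline.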

For test [10], the target named is rat Adrenergic, Alpha 1A Receptor (Adra1A), Adra1a (gene 29412) (UniProt P43140). The test is described as follows: NVS_GPCR_rAdra1A: NovaScreen (NVS) G Protein-Coupled Receptor Assay for rat Adrenergic, Alpha 1A Receptor (Adra1A) (AID 2283296). A digest of the protocol:
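Filter radiodetection after 1 h competitive binding on CEC-pretreated rat cortical membranes. Duplicate single-point screening at 25 uM; active chemicals retested across concentration series.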

Inconclusive results are not listed. Active and inactive are the calls of the source. The calls were made as follows: active = hit-call score of the fitted dose curve at least 0.9, where 1 is the maximum; inconclusive = response in the unintended direction; inactive = score below 0.9.

Sequence of rat Serotonin, 5-Hydroxytryptamine Receptor (5HT), Non-Selective Binding, Htr1a (gene 24473) (P19327 whole entry, looked up): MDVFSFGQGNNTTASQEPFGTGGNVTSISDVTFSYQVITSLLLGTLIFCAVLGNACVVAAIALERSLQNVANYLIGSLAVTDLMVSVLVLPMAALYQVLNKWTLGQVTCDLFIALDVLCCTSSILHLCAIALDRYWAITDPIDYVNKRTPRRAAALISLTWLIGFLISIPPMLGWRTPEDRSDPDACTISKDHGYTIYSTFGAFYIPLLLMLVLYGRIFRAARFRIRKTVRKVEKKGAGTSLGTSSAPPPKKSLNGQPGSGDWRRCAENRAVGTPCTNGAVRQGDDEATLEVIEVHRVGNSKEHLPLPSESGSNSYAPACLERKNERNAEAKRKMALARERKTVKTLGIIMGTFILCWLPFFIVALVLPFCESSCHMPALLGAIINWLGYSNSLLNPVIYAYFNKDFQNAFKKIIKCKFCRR
Sequence of rat Adrenergic, Alpha 1, Non-selective Receptor (Adra1), Adra1a (gene 29412) (P43140 whole entry, looked up): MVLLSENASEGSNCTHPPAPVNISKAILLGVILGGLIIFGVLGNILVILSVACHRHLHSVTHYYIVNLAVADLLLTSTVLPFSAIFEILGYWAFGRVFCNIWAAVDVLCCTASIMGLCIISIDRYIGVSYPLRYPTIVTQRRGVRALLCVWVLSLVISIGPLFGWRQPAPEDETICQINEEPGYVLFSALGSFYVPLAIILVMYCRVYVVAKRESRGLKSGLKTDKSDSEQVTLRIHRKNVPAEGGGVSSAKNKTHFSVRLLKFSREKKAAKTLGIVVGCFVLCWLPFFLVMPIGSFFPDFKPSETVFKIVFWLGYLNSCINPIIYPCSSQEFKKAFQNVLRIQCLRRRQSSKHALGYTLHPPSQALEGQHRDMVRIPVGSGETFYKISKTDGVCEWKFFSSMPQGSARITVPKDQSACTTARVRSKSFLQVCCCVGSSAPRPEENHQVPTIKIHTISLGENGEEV
Sequence of human Opioid Receptor Mu (Opiate Mu), OPRM1 (gene 4988) (P35372 whole entry, looked up): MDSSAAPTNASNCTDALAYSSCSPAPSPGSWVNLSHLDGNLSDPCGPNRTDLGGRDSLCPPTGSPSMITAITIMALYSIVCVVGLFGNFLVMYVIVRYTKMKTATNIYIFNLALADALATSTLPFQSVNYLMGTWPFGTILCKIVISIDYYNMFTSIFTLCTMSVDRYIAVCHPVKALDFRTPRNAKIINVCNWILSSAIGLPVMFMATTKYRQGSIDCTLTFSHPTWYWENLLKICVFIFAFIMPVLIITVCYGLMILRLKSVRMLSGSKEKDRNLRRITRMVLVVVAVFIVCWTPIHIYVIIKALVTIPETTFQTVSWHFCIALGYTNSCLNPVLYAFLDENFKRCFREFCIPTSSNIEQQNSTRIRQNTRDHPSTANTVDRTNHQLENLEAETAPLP
Sequence of rat Adrenergic, Alpha 1A Receptor (Adra1A), Adra1a (gene 29412) (P43140 whole entry, looked up): as the sequence (P43140 whole entry, looked up) above
Sequence of rat Adrenergic Receptor, Beta (Adrb), Non-selective Binding, Adrb1 (gene 24925) (P18090 whole entry, looked up): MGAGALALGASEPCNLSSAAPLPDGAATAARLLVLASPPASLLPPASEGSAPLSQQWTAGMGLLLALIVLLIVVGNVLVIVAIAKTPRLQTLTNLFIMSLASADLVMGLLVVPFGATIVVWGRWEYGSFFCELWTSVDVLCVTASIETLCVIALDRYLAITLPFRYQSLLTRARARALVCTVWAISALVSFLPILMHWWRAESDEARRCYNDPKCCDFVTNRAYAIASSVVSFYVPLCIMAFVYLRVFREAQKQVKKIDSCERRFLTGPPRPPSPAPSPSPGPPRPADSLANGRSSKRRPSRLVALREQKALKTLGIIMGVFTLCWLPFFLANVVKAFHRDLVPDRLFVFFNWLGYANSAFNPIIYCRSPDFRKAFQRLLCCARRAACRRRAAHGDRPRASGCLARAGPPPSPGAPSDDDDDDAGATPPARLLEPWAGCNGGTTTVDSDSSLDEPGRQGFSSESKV
Sequence of guinea pig Bradykinin Receptor B2 (BK2), BDKRB2 (gene 100135486) (O70526 whole entry, looked up): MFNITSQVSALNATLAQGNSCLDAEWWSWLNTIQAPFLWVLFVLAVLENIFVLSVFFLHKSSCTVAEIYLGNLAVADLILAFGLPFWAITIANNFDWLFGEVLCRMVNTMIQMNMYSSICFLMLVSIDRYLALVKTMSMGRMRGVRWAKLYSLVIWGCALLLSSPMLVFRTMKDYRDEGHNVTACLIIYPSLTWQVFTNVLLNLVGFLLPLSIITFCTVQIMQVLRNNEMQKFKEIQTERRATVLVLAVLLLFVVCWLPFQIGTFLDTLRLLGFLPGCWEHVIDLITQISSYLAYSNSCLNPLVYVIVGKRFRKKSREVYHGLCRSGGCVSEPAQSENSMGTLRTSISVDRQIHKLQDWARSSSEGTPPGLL

On to `S=C1NCCN1`, for which the compound was classed as inactive in [1] and in test [2].
Take `CC[C@H](C)[C@H]1O[C@]2(C=C[C@@H]1C)C[C@@H]1C[C@@H](C/C=C(\C)[C@@H](O[C@H]3C[C@H](OC)[C@@H](O[C@H]4C[C@H](OC)[C@@H](NC)[C@H](C)O4)[C@H](C)O3)[C@@H](C)/C=C/C=C3\CO[C@@H]4[C@H](O)C(C)=C[C@@H](C(=O)O1)[C@]34O)O2`: the AC50 in [1] is 15 µM (active); in test [3], 15.4 µM (active); in [4], 21.4 µM (active); in test [5], 33.1 µM (active). Besides, the result in test [6] was inactive.
As for `CCCSP(=O)(OCC)Oc1ccc(Br)cc1Cl` (centres undefined), in test [1], the AC50 is 4.96 µM (active).
Take `CCOC(=O)COc1cc(-c2nn(C)c(OC(F)F)c2Cl)c(F)cc1Cl`: the result in test [7] was inactive.
On to `CC(C)[C@H](C(=O)O[C@H](C#N)c1cccc(Oc2ccccc2)c1)c1ccc(Cl)cc1`, for which, in test [4], the result was inactive.
With `CCc1cccc(C)c1N(C(=O)CCl)C(C)COC` (centres undefined), in test [1], the AC50 is 5.26 µM (active).
On to `C#CCC1=C(C)C(OC(=O)C2C(C=C(C)C)C2(C)C)CC1=O` (centres undefined), for which the result in test [8] was inactive.
As for `CCCCOC(=O)c1ccccc1C(=O)O`, in [9], the outcome was inactive.
As to `CCCOCC(=Nc1ccc(Cl)cc1C(F)(F)F)n1ccnc1`, the AC50 in test [1] was 7.33 µM (active). Besides, the result in test [4] was inactive.
On to `CCCCSP(=O)(SCCCC)SCCCC`, for which, in test [3], the result was inactive.
For the compound `CCOP(=S)(OCC)Oc1ccc2c(C)c(Cl)c(=O)oc2c1`, in [8], the result was inactive.
Turning to `CSC1=N[C@@](C)(c2ccccc2)C(=O)N1Nc1ccccc1`, in test [10], the result was inactive.
As for `CSc1nc(NC(C)C)nc(NC(C)C)n1`, the call in test [4] was inactive.
Consider `FC(F)C(F)(F)OCC(Cn1cncn1)c1ccc(Cl)cc1Cl` (centres undefined), for which the AC50 is 9.52 µM (active) in [1] and 10.3 µM (active) in test [3]. The compound was called inactive in [6].
For `Nc1nc(N)nc(NC2CC2)n1`, the compound was classed as inactive in test [9].
For the compound `COc1cc(OC)nc(Sc2cccc(Cl)c2C(=O)O)n1`, in test [7], the outcome was inactive.
As to `CC(C)=CC1C(C(=O)OCN2C(=O)C3=C(CCCC3)C2=O)C1(C)C` (centres undefined), the outcome in test [9] was inactive.
The same measure, in the same setting: in the case of `CCOP(=S)(OCC)OC(Cl)C(Cl)(Cl)Cl` (centres undefined) it was “inactive”.
On to `COP(=O)(OC)OC(Br)C(Cl)(Cl)Br` (centres undefined), for which the AC50 in test [1] is 8.83 µM (active).
As for `CCc1cccc(CC)c1N(COC)C(=O)CCl`, the AC50 in test [1] is 4.96 µM (active). Further, the outcome in test [8] was inactive.
As to `CCC(=O)Nc1ccc(Cl)c(Cl)c1`, the values for the AC50 in test [4] and in [7] were 9.91 µM (active) and 34.6 µM (active), respectively.
Consider `C[Si](Cn1cncn1)(c1ccc(F)cc1)c1ccc(F)cc1`, for which the AC50 in [1] is 9.11 µM (active); in test [10], 16.9 µM (active); in test [5], 19.1 µM (active).

For orientation: AC50 means the concentration at which the activity in the assay is half-maximal.
